Measurements from PubChem BioAssay AID2595 (National Center for Advancing Translational Sciences (NCATS), 2010).
Where “and” joins values, the source holds several entries; their conditions need not be identical. Equal entries are not always repeated. Inconclusive results are not listed. Calls of active or inactive are those of the source. Calls come from the whole dose curve; as a rule, active = well fitted inhibition curve with a large enough effect; inconclusive = small, poorly fitted or top-dose-only effect, or effect the other way; inactive = flat fitted curve, though single readings scatter.

Molecular target: Lysosomal acid glucosylceramidase (Homo sapiens) (UniProt P04062)
Experiment: qHTS Assay for Inhibitors and Activators of N370S glucocerebrosidase as a Potential Chaperone Treatment of Gaucher Disease: Purified Non-mutant Glucocerebrosidase
Conditions: purified wildtype GC, 4MU-beta-glucoside fluorescence, 40 min; series mostly up to 76.9 µM
Description: NIH Chemical Genomics Center [NCGC] NIH Molecular Libraries Probe Production Centers Network [MLPCN] MLPCN Grant: MH086442-01 Assay Submitter (PI): Wei Zheng Glucocerebrosidase (GC) catalyzes the hydrolysis of beta-glucocerebroside to glucose and ceramide in lysosomes. Mutations in the glucocerebrosidase gene result in Gaucher disease, an autosomal recessive lysosomal storage disorder. Many of the mutations encountered in patients with Gaucher disease are missense alterations that may cause misfolding, decreased stability and/or mistrafficking of this lysosomal protein. […] These inhibitors include iminosugar analogs and three non-iminosugar inhibitors identified from a previous HTS of 62,000 compounds with the wild type recombinant enzyme. However, the enhancement of enzyme activity by the chaperone action of an enzyme inhibitor must be balanced against the direct inhibition of the enzyme. An enzyme activator could also function as a chaperone by binding to the enzyme and helping to correct its misfolding and mistrafficking. While activators for GC have not yet been identified, they may have better therapeutic potential than inhibitors. Therefore the discovery and development of chemical activators may provide a new strategy for the chaperone therapy. We have optimized a new assay using N370S mutant GC derived from the spleen of a Gaucher patient. […] In addition, the MLPCN compound library has expanded, which increases the chance of finding new and better probes. This assay characterizes compound activity using purified wildtype enzyme instead of mutant enzyme from tissue homogenate. Compound activity differences may be due to the absence of endogenous cofactors found in tissue homogenate as well as inherent differences in enzyme stability and catalytic activity between the N370S and wildtype forms of the protein.
NCGC Assay Protocol Summary: This is a fluorogenic enzyme assay with 4-methylumbelliferyl-beta-D-glucopyranoside as the substrate and purified wildtype glucocerebrosidase as the enzyme preparation. Upon the hydrolysis of this fluorogenic substrate, the resulting product, […] which can be detected by a standard fluorescence plate reader. Data were normalized to the controls for basal activity (without enzyme) and 100% activity (with enzyme). The AC50 values were determined from concentration-response data modeled with the standard Hill equation. Assay buffer: 50 mM citric acid (titrated with potassium phosphate to pH 5.0), 100 mM potassium chloride, 10 mM sodium chloride, 1 mM magnesium chloride, 0.01% Tween-20. 1536-well assay protocol: (1) Add 2 ul/well of glucocerebrosidase enzyme solution (5 nM final) (2) Add 23 nL compounds in DMSO solution. The final titration was 0.5 nM to 58 uM. (3) Add 2 ul of substrate (1 mM final) (4) Incubate at 37C for 40 min. (5) Add 2 ul stop solution (1M NaOH and 1M Glycine mixture, pH 10) (6) Detect the assay plate in a ViewLux plate reader (PerkinElmer) with Ex=365 nm and Em=440nm. Keywords: Glucocerebrosidase, beta-glucosidase, Gaucher Disease, pharmacological chaperone, chaperone therapy, high throughput screening, glucocerebrosidase inhibitor, MLSMR, MLSCN, NIH Roadmap, qHTS and NCGC

Lysosomal acid glucosylceramidase (Homo sapiens), sequence (P04062 whole entry, looked up): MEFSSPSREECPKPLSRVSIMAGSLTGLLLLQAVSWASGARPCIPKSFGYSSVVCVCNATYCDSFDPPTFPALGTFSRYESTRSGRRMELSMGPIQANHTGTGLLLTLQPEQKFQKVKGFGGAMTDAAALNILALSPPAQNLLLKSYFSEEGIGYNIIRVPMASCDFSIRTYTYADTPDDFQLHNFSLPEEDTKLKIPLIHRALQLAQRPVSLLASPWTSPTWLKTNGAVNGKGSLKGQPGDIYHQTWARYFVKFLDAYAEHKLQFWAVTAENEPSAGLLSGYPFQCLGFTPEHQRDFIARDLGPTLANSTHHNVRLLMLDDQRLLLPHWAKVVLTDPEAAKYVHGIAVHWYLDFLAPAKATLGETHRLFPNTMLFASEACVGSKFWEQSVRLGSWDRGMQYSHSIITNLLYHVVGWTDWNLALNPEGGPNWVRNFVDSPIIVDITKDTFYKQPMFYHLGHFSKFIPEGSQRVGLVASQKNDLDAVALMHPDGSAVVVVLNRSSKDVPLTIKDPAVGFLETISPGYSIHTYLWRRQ

Potency, inactive:
Cc1ccc(-c2nc(N3CCN(S(=O)(=O)c4ccc(F)cc4)CC3)c3ccc(Cl)cc3n2)cc1, O=S(=O)(c1ccc(F)cc1)N1CCN(c2nc(-c3cccc(Br)c3)nc3ccccc23)CC1, O=S(=O)(c1cccc(C(F)(F)F)c1)N1CCN(c2nc(-c3cccs3)nc3cc(Cl)ccc23)CC1, O=S(=O)(c1ccc(Cl)cc1)N1CCN(c2nc(-c3cccc(Br)c3)nc3ccccc23)CC1, O=S(=O)(c1ccc(F)cc1)N1CCN(c2nc(-c3ccc(F)cc3)nc3cc(Cl)ccc23)CC1, O=S(=O)(c1ccc(Cl)cc1)N1CCN(c2nc(-c3ccc(F)cc3)nc3cc(Cl)ccc23)CC1, O=S(=O)(c1ccc(Cl)cc1)N1CCN(c2nc(-c3ccc(Cl)cc3)nc3ccccc23)CC1, CC(C)C(C)NC(=O)CSc1nc2scc(-c3ccco3)c2c(=O)n1-c1ccccc1 (centres undefined), O=S(=O)(c1ccc(F)cc1)N1CCN(c2nc(-c3ccccc3)nc3cc(Cl)ccc23)CC1, COc1ccc(-c2nc(N3CCN(S(=O)(=O)c4ccc(F)cc4)CC3)c3ccccc3n2)cc1, O=S(=O)(c1ccc(F)cc1)N1CCN(c2nc(-c3cccs3)nc3cc(Cl)ccc23)CC1, Cc1ccc(S(=O)(=O)N2CCN(c3nc(-c4ccc(F)cc4)nc4cc(Cl)ccc34)CC2)cc1, Cc1ccc(Cl)cc1NC(=O)c1ccccc1OCC(=O)Nc1ccc(Cl)cc1, O=S(=O)(c1ccccc1)N1CCN(c2nc(-c3ccc(F)cc3)nc3cc(Cl)ccc23)CC1

Potency, active:
Cc1cc(C)cc(N(CC(=O)NC2CCCCCC2)S(=O)(=O)c2c(C)[nH]c(=O)[nH]c2=O)c1 0.398 µM, O=S(=O)(Cc1ccccc1)N1CCN(c2nc(-c3cccs3)nc3ccccc23)CC1 10 µM, COc1ccc(S(=O)(=O)N2CCN(c3nc(-c4cccs4)nc4ccccc34)CC2)cc1 14.1 µM, c1csc(-c2nc(NCC3CCCO3)c3ccccc3n2)c1 (centres undefined) 15.8 µM, NS(=O)(=O)c1ccc(S(=O)(=O)N2CCN(c3nc(-c4cccs4)nc4ccccc34)CC2)cc1 15.8 µM, O=S(=O)(c1ccc2ccccc2c1)N1CCN(c2nc(-c3cccs3)nc3ccccc23)CC1 8.91 µM, O=S(=O)(c1cccs1)N1CCN(c2nc(-c3cccs3)nc3ccccc23)CC1 8.91 µM, O=S(=O)(c1ccc2c(c1)OCCO2)N1CCN(c2nc(-c3ccccc3)nc3ccccc23)CC1 12.6 µM, CC(C)(C)C(=O)OCCNc1nc(-c2ccccc2)nc2ccccc12 0.708 µM, O=S(=O)(c1ccc(Cl)cc1)N1CCN(c2nc(-c3cccs3)nc3ccccc23)CC1 2.51 µM and 6.31 µM, O=S(=O)(c1ccccc1C(F)(F)F)N1CCN(c2nc(-c3cccs3)nc3ccccc23)CC1 4.47 µM, O=S(=O)(c1cccc2ccccc12)N1CCN(c2nc(-c3cccs3)nc3ccccc23)CC1 14.1 µM, S=C(NCCCc1cnc[nH]1)NCCCN(Cc1ccc(Cl)c(Cl)c1)c1ccc(Br)cn1 0.708 µM, O=S(=O)(c1ccc(Cl)cc1)N1CCN(c2nc(Nc3cc(Cl)ccc3O)nc3ccccc23)CC1 1.26 µM, O=C(c1ccc2c(c1)OCCO2)N1CCN(c2nc(-c3cccs3)nc3ccccc23)CC1 31.6 µM, O=S(=O)(c1ccccc1Cl)N1CCN(c2nc(-c3cccs3)nc3ccccc23)CC1 2.82 µM, OCCNc1nc(-c2cccs2)nc2ccccc12 17.8 µM, Cc1ccc(S(=O)(=O)N2CCN(c3nc(-c4cccs4)nc4ccccc34)CC2)cc1 2 µM and 10 µM, COc1cccc(S(=O)(=O)N2CCN(c3nc(-c4cccs4)nc4ccccc34)CC2)c1 10 µM, O=S(=O)(c1ccc2c(c1)OCCO2)N1CCN(c2nc(-c3cccs3)nc3ccccc23)CC1 2.51 µM
